Among all 5,500 compounds or so, about 2,000 (36%) were called active. Another 18% or so got no clear call; they are omitted. No stated cut-off is given here; in the data, active means normalized growth mostly below about 0.91 (no sharp cut-off); inconclusive means no clear call, values can overlap the other calls; inactive means mostly above about 0.92. Some of the results follow.
Assay: chemical genetic growth profiling, strain panel (AID 1159580);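 further: tested at 20 µM; growth read once vehicle control cultures reached saturation at 30 °C; 1 = growth at the plate median or of vehicle wells; lower values mean less growth of the strain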
Settings: growth OD
[1] = S. cerevisiae deletion strains, locus YAL040C, strain CLN3, active compounds read low
[2] = S. cerevisiae deletion strains, locus YDR363W, strain ESC2, active compounds read low
[3] = S. cerevisiae deletion strains, locus YER002W, strain NOP16, active compounds read low
[4] = S. cerevisiae deletion strains, locus YGR078C, strain PAC10, active compounds read low
[5] = S. cerevisiae deletion strains, locus YJR075W, strain HOC1, active compounds read low
[6] = S. cerevisiae deletion strains, locus YNL153C, strain GIM3, active compounds read low
[7] = S. cerevisiae deletion strains, locus YNL175C, strain NOP13, active compounds read low
[8] = S. cerevisiae deletion strains, locus YNL197C, strain WHI3, active compounds read low
[9] = S. cerevisiae deletion strains, locus YNL224C, strain SQS1, active compounds read low
[10] = S. cerevisiae deletion strains, locus YOR083W, strain WHI5 (second series), active compounds read low
[11] = S. cerevisiae deletion strains, locus YPL241C, strain CIN2, active compounds read low
[12] = S. cerevisiae deletion strains, locus YAL013W, strain DEP1, active compounds read low
[13] = S. cerevisiae deletion strains, locus YMR263W, strain SAP30, active compounds read low
[14] = S. cerevisiae deletion strains, locus YPL055C, strain LGE1, active compounds read low

Measured: normalized growth

COc1cc2c(cc1OC)-c1cc(=Nc3c(C)cc(C)cc3C)n(C)c(=O)n1CC2
inactive: [1] 0.995 | S. cerevisiae deletion strains, locus YCL061C, strain MRC1 (second series), active compounds read low 0.998 | [2] 1 | [3] 1.02 | [4] 1.01 | [5] 0.97 | S. cerevisiae deletion strains, locus YMR307W, strain GAS1, active compounds read low 0.998 | [6] 0.999 | [7] 0.996 | [8] 1.01 | [9] 1.01 | [10] 1.02 | [11] 0.993

c1cc(C2CCCCC2)ccc1C1CCCCC1
inactive: [12] 1.01 | S. cerevisiae deletion strains, locus YBR229C, strain ROT2, active compounds read low 1 | S. cerevisiae deletion strains, locus YCL061C, strain MRC1, active compounds read low 0.965 | S. cerevisiae deletion strains, locus YDL101C, strain DUN1, active compounds read low 0.968 | S. cerevisiae deletion strains, locus YDR150W, strain NUM1, active compounds read low 0.958 | S. cerevisiae deletion strains, locus YEL061C, strain CIN8, active compounds read low 1.01 | [4] 0.982 | S. cerevisiae deletion strains, locus YHR030C, strain SLT2, active compounds read low 0.878 | S. cerevisiae deletion strains, locus YHR087W, strain rtc3, active compounds read low 1.04 | S. cerevisiae deletion strains, locus YJR043C, strain POL32, active compounds read low 1 | [5] 1.03 | S. cerevisiae deletion strains, locus YLR039C, strain RIC1, active compounds read low 1.05 | S. cerevisiae deletion strains, locus YLR058C, strain SHM2 (second series), active compounds read low 1.02 | S. cerevisiae deletion strains, locus YLR085C, strain ARP6, active compounds read low 1.04 | S. cerevisiae deletion strains, locus YLR262C, strain YPT6, active compounds read low 1.04 | S. cerevisiae deletion strains, locus YML094W, strain GIM5, active compounds read low 1.02 | S. cerevisiae deletion strains, locus YMR219W, strain ESC1, active compounds read low 1.04 | [13] 1 | [6] 0.983 | S. cerevisiae deletion strains, locus YNL298W, strain CLA4 (second series), active compounds read low 0.987 | S. cerevisiae deletion strains, locus YNL322C, strain KRE1, active compounds read low 1.01 | S. cerevisiae deletion strains, locus YNR030W, strain Alg12, active compounds read low 0.967 | S. cerevisiae deletion strains, locus YOL006C, strain TOP1, active compounds read low 0.893 | [14] 1.05 | [11] 1 | S. cerevisiae deletion strains, locus YPR135W, strain CTF4, active compounds read low 1.05 | S. cerevisiae strains, strain wild type, active compounds read low 0.973

CC(=O)NBr
inactive: [12] 1.02 | [1] 0.995 | [2] 1.01 | [3] 1.01 | [4] 1.01 | [13] 1 | S. cerevisiae deletion strains, locus YNL128W, strain TEP1, active compounds read low 1.01 | [7] 1.01 | [8] 0.997 | [9] 1.01 | [10] 1.01 | [14] 0.999

From PubChem BioAssay AID1159580 (chemical genetic matrix, 2015)
